In the supplement of paper PMC10037445:
In all, about 2,900 compounds were measured (“NF-kB SEAP reporter activity, fold change vs agonist alone”: median about 0.99, highest 2% from about 2.6 on). The entries come from a sample that favours the highest values as a whole.

How the values were obtained:
RAW-Dual [1] = assay: NF-kB SEAP reporter activity, fold change vs agonist alone; higher = enhanced NF-kB activity
Outline: (§1)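 After 50 nL of library stock was delivered by pin tool to RAW-Dual macrophages (50,000 cells/well, DMEM, 384-well plates), a PRR agonist was added 1 h later and the plates were kept at 37 °C, 5% CO2. Twenty hours later, IRF was read from supernatant by QuantiLuc luminescence and NF-κB by QuantiBlue absorbance at 620 nm. Reporter activity is stated as fold change over agonist-alone wells. Wells with IncuCyte confluency under 70% of agonist controls in both mask sets were counted as cytotoxic.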

RAW-Dual [2] = assay: NF-kB SEAP reporter activity, fold change vs agonist alone; cytotoxicity flag (confluency mask): not cytotoxic; higher = enhanced NF-kB activity
Outline: as §1

RAW-Dual [3] = assay: NF-kB SEAP reporter activity, fold change vs agonist alone; cytotoxicity flag (confluency mask): cytotoxic (confluency <70% of control); higher = enhanced NF-kB activity
Outline: as §1

[4] = agonist: ODN 1826 (TLR9) 0.5 ug/mL
[5] = agonist: Pam2CSK4 (TLR2/6) 0.1 ug/mL
[6] = agonist: Pam3CSK4 (TLR2/1) 0.1 ug/mL
[7] = library stock concentration (final ~1000-fold dilution): 10 mM, cytotoxicity flag (confluency mask): not cytotoxic, agonist: Imiquimod (TLR7) […]
[8] = library stock concentration (final ~1000-fold dilution): 10 mM, cytotoxicity flag (confluency mask): not cytotoxic, agonist: MPLA (TLR4) […]

Question: How did the “NF-kB SEAP reporter activity” value (RAW-Dual [1]; library stock concentration (final ~1000-fold dilution): 10 mM water, cytotoxicity flag (confluency mask): not cytotoxic, agonist: Imiquimod (TLR7) […]) turn out when `CN1CCN(CC(=O)N2c3ccccc3C(=O)Nc3cccnc32)CC1.Cl.Cl` was run?
Answer: Its value is 0.949.

Question: And the “NF-kB SEAP reporter activity” value (RAW-Dual [1]; library stock concentration (final ~1000-fold dilution): 10 mM water, cytotoxicity flag (confluency mask): not cytotoxic, agonist: MPLA (TLR4) […])?
Answer: The value was 1.01.

Question: Which “NF-kB SEAP reporter activity” value (RAW-Dual [2]; agonist: LPS (TLR4) 0.1 ug/mL) does the source give for `CN1CCN(CC(=O)N2c3ccccc3C(=O)Nc3cccnc32)CC1.Cl.Cl` (library stock concentration (final ~1000-fold dilution): 10 mM water) here?
Answer: The value was 1.25.

Question: And the “NF-kB SEAP reporter activity” value (RAW-Dual [2]; [4])?
Answer: The value was 1.15.

Question: What about the “NF-kB SEAP reporter activity” value (RAW-Dual [2]; [5]) of the same compound?
Answer: The value was 1.16.

Question: What about the “NF-kB SEAP reporter activity” value (RAW-Dual [2]; [6]) of the same compound?
Answer: Its value is 1.06.

Question: `Cl.O=S(=O)(c1cccc2c(I)cccc12)N1CCCNCC1` was tested. Which “NF-kB SEAP reporter activity” value (RAW-Dual [1]; [7]) did it give?
Answer: The value was 0.797.

Question: What about the “NF-kB SEAP reporter activity” value (RAW-Dual [1]; [8]) of the same compound?
Answer: The value was 1.12.

Question: How did the “NF-kB SEAP reporter activity” value (RAW-Dual [2]; agonist: LPS (TLR4) 0.1 ug/mL) turn out when `Cl.O=S(=O)(c1cccc2c(I)cccc12)N1CCCNCC1` (library stock concentration (final ~1000-fold dilution): 10 mM) was run?
Answer: Its value is 0.746.

Question: What about the “NF-kB SEAP reporter activity” value (RAW-Dual [2]; [4]) of the same compound?
Answer: Its value is 0.722.

Question: And the “NF-kB SEAP reporter activity” value (RAW-Dual [2]; [5])?
Answer: Its value is 0.626.

Question: And the “NF-kB SEAP reporter activity” value (RAW-Dual [2]; [6])?
Answer: Its value is 0.568.

Question: Which results are given for `CONC(=O)Nc1ccc(-c2sc3c(c2CN(C)C)c(=O)n(-c2ccc(OC)nn2)c(=O)n3Cc2c(F)cccc2F)cc1` (library stock concentration (final ~1000-fold dilution): 10 mM)?
Answer: NF-kB SEAP reporter activity (RAW-Dual [3]; agonist: LPS (TLR4) 0.1 ug/mL): 3.39; NF-kB SEAP reporter activity (RAW-Dual [3]; [4]): 0.26; NF-kB SEAP reporter activity (RAW-Dual [3]; [5]): 1.01; NF-kB SEAP reporter activity (RAW-Dual [3]; [6]): 1.88

Question: How did the “NF-kB SEAP reporter activity” value (RAW-Dual [1]; library stock concentration (final ~1000-fold dilution): 10 mM, cytotoxicity flag (confluency mask): cytotoxic (confluency <70% of control), agonist: Imiquimod (TLR7) […]) turn out when `CONC(=O)Nc1ccc(-c2sc3c(c2CN(C)C)c(=O)n(-c2ccc(OC)nn2)c(=O)n3Cc2c(F)cccc2F)cc1` was run?
Answer: The value was 2.02.

Question: And the “NF-kB SEAP reporter activity” value (RAW-Dual [1]; library stock concentration (final ~1000-fold dilution): 10 mM, cytotoxicity flag (confluency mask): cytotoxic (confluency <70% of control), agonist: MPLA (TLR4) […])?
Answer: Its value is 2.5.

Question: How did the “NF-kB SEAP reporter activity” value (RAW-Dual [2]; agonist: LPS (TLR4) 0.1 ug/mL) turn out when `CC(C)CCNC(=O)C(CC(C)C)NC(=O)C1OC1C(=O)O` (stereo unspecified) (library stock concentration (final ~1000-fold dilution): 10 mM) was run?
Answer: The value was 1.03.

Question: And the “NF-kB SEAP reporter activity” value (RAW-Dual [2]; [4])?
Answer: The value was 1.02.

Question: What about the “NF-kB SEAP reporter activity” value (RAW-Dual [2]; [5]) of the same compound?
Answer: Its value is 1.

Question: What about the “NF-kB SEAP reporter activity” value (RAW-Dual [2]; [6]) of the same compound?
Answer: The value was 1.19.

Question: `CC(C)CCNC(=O)C(CC(C)C)NC(=O)C1OC1C(=O)O` (stereo unspecified) was tested. Which “NF-kB SEAP reporter activity” value (RAW-Dual [1]; [7]) did it give?
Answer: The value was 0.94.

Question: And the “NF-kB SEAP reporter activity” value (RAW-Dual [1]; [8])?
Answer: Its value is 1.17.

Question: With `Br.NC(=O)C(c1ccccc1)(c1ccccc1)C1CCN(CCc2ccc3c(c2)CCO3)C1` (stereo unspecified) (library stock concentration (final ~1000-fold dilution): 10 mM) as the compound, how does the “NF-kB SEAP reporter activity” value (RAW-Dual [2]; agonist: LPS (TLR4) 0.1 ug/mL) read?
Answer: The value was 0.967.

Question: What about the “NF-kB SEAP reporter activity” value (RAW-Dual [2]; [4]) of the same compound?
Answer: The value was 0.467.

Question: And the “NF-kB SEAP reporter activity” value (RAW-Dual [2]; [5])?
Answer: The value was 0.82.

Question: And the “NF-kB SEAP reporter activity” value (RAW-Dual [2]; [6])?
Answer: The value was 0.919.

Question: `Br.NC(=O)C(c1ccccc1)(c1ccccc1)C1CCN(CCc2ccc3c(c2)CCO3)C1` (stereo unspecified) was tested. Which “NF-kB SEAP reporter activity” value (RAW-Dual [1]; [7]) did it give?
Answer: The value was 1.02.

Question: And the “NF-kB SEAP reporter activity” value (RAW-Dual [1]; [8])?
Answer: Its value is 0.984.

Question: How did the “NF-kB SEAP reporter activity” value (RAW-Dual [1]; [7]) turn out when `C=C1CCC2C(C)(CO)C(O)CC[C@@]2(C)[C@@H]1C/C=C1/C(=O)OCC1O` (stereo partly specified) was run?
Answer: Its value is 0.287.

Question: And the “NF-kB SEAP reporter activity” value (RAW-Dual [1]; [8])?
Answer: The value was 0.305.

Question: What does the source list for `C=C1CCC2C(C)(CO)C(O)CC[C@@]2(C)[C@@H]1C/C=C1/C(=O)OCC1O` (stereo partly specified) (library stock concentration (final ~1000-fold dilution): 10 mM)?
Answer: NF-kB SEAP reporter activity (RAW-Dual [2]; agonist: LPS (TLR4) 0.1 ug/mL): 0.32; NF-kB SEAP reporter activity (RAW-Dual [2]; [4]): 0.206; NF-kB SEAP reporter activity (RAW-Dual [2]; [5]): 0.0769; NF-kB SEAP reporter activity (RAW-Dual [2]; [6]): 0.161

Question: With `Cc1cnc(C(=O)NC2CCCCC/C=C\C3CC3(C(=O)NS(=O)(=O)C3CC3)NC(=O)C3CC(Oc4nc5ccccc5c5ccccc45)CN3C2=O)cn1` (stereo unspecified) as the compound, how does the “NF-kB SEAP reporter activity” value (RAW-Dual [1]; [8]) read?
Answer: Its value is 0.899.

Question: For `Cc1cnc(C(=O)NC2CCCCC/C=C\C3CC3(C(=O)NS(=O)(=O)C3CC3)NC(=O)C3CC(Oc4nc5ccccc5c5ccccc45)CN3C2=O)cn1` (stereo unspecified) (library stock concentration (final ~1000-fold dilution): 10 mM), which “NF-kB SEAP reporter activity” value (RAW-Dual [2]; agonist: LPS (TLR4) 0.1 ug/mL) is on record?
Answer: The value was 0.973.

Question: And the “NF-kB SEAP reporter activity” value (RAW-Dual [2]; [4])?
Answer: The value was 1.05.

Question: And the “NF-kB SEAP reporter activity” value (RAW-Dual [2]; [5])?
Answer: The value was 0.744.

Question: And the “NF-kB SEAP reporter activity” value (RAW-Dual [2]; [6])?
Answer: Its value is 0.617.

Question: With `COc1ccc2c(OC3CC4C(=O)NC5(C(=O)NS(=O)(=O)C6CC6)CC5/C=C\CCCCN(C)C(=O)C4C3)cc(-c3nc(C(C)C)cs3)nc2c1C` (stereo unspecified) as the compound, how does the “NF-kB SEAP reporter activity” value (RAW-Dual [1]; [8]) read?
Answer: Its value is 1.03.

Question: What does the source list for `CC(C)(C)OC(=O)NC1CCCCC/C=C\C2CC2(C(=O)NS(=O)(=O)C2CC2)NC(=O)C2CC(OC(=O)N3Cc4cccc(F)c4C3)CN2C1=O` (stereo unspecified) (library stock concentration (final ~1000-fold dilution): 10 mM)?
Answer: NF-kB SEAP reporter activity (RAW-Dual [2]; agonist: LPS (TLR4) 0.1 ug/mL): 1.01; NF-kB SEAP reporter activity (RAW-Dual [2]; [4]): 0.995; NF-kB SEAP reporter activity (RAW-Dual [2]; [5]): 0.808; NF-kB SEAP reporter activity (RAW-Dual [2]; [6]): 1.03

Question: For `COc1ccc2c(OC3CC4C(=O)NC5(C(=O)NS(=O)(=O)C6CC6)CC5/C=C\CCCCN(C)C(=O)C4C3)cc(-c3nc(C(C)C)cs3)nc2c1C` (stereo unspecified) (library stock concentration (final ~1000-fold dilution): 10 mM), which “NF-kB SEAP reporter activity” value (RAW-Dual [2]; agonist: LPS (TLR4) 0.1 ug/mL) is on record?
Answer: The value was 3.16.

Question: And the “NF-kB SEAP reporter activity” value (RAW-Dual [2]; [4])?
Answer: The value was 0.926.

Question: And the “NF-kB SEAP reporter activity” value (RAW-Dual [2]; [5])?
Answer: Its value is 0.842.

Question: And the “NF-kB SEAP reporter activity” value (RAW-Dual [2]; [6])?
Answer: Its value is 0.952.

Question: Which “NF-kB SEAP reporter activity” value (RAW-Dual [1]; [7]) does the source give for `CC(C)(C)OC(=O)NC1CCCCC/C=C\C2CC2(C(=O)NS(=O)(=O)C2CC2)NC(=O)C2CC(OC(=O)N3Cc4cccc(F)c4C3)CN2C1=O` (stereo unspecified) here?
Answer: Its value is 0.902.

Question: What about the “NF-kB SEAP reporter activity” value (RAW-Dual [1]; [8]) of the same compound?
Answer: Its value is 1.01.

Question: With `Cl.NCc1c[nH]c(=S)n1C1CCc2c(F)cc(F)cc2C1` (stereo unspecified) (library stock concentration (final ~1000-fold dilution): 10 mM) as the compound, how does the “NF-kB SEAP reporter activity” value (RAW-Dual [2]; agonist: LPS (TLR4) 0.1 ug/mL) read?
Answer: The value was 0.779.

Question: What about the “NF-kB SEAP reporter activity” value (RAW-Dual [2]; [4]) of the same compound?
Answer: The value was 0.895.

Question: What about the “NF-kB SEAP reporter activity” value (RAW-Dual [2]; [5]) of the same compound?
Answer: The value was 0.82.

Question: And the “NF-kB SEAP reporter activity” value (RAW-Dual [2]; [6])?
Answer: The value was 0.904.

Question: Which “NF-kB SEAP reporter activity” value (RAW-Dual [1]; [7]) does the source give for `Cl.NCc1c[nH]c(=S)n1C1CCc2c(F)cc(F)cc2C1` (stereo unspecified) here?
Answer: Its value is 1.12.

Question: And the “NF-kB SEAP reporter activity” value (RAW-Dual [1]; [8])?
Answer: The value was 0.889.

Question: What does the source list for `COS(=O)(=O)[O-].COc1cccc2c1nc1ccccc1[n+]2C` (library stock concentration (final ~1000-fold dilution): 10 mM)?
Answer: NF-kB SEAP reporter activity (RAW-Dual [3]; agonist: LPS (TLR4) 0.1 ug/mL): 0.473; NF-kB SEAP reporter activity (RAW-Dual [3]; [4]): 0.781; NF-kB SEAP reporter activity (RAW-Dual [3]; [5]): 0.271; NF-kB SEAP reporter activity (RAW-Dual [3]; [6]): 0.272

Question: For `COc1cc(NS(C)(=O)=O)ccc1Nc1c2ccccc2nc2ccccc12.Cl` (library stock concentration (final ~1000-fold dilution): 10 mM), which “NF-kB SEAP reporter activity” value (RAW-Dual [3]; agonist: LPS (TLR4) 0.1 ug/mL) is on record?
Answer: The value was 2.6.

Question: What about the “NF-kB SEAP reporter activity” value (RAW-Dual [3]; [4]) of the same compound?
Answer: The value was 0.68.

Question: And the “NF-kB SEAP reporter activity” value (RAW-Dual [3]; [5])?
Answer: Its value is 1.05.

Question: And the “NF-kB SEAP reporter activity” value (RAW-Dual [3]; [6])?
Answer: Its value is 0.776.
